Screens (PubChem)
An excerpt weighted towards active compounds, which were near 2.3% of everything screened.
DNA Pol III inh: inhibitors of bacterial DNA polymerase III holoenzyme; reconstituted DNA polymerase III holoenzyme replication, biochemical; Potency, µM (series often up to 57.1 µM), for the others: at the top dose activity change, negative = inhibition; 71,000 tested, 0.25% active; AID 603; further: potency means the concentration at half of the fitted maximal effect; on the % scale 0 is the no-effect control and ±100 the full control effect
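Reconstituted *E. coli* holoenzyme (0.35 nM Pol III, 1 nM beta, 154 nM SSB, 2 nM primase) was preincubated with compound for 15 min at RT. Synthesis on 1.4 nM ssM13Gori ran 35 min, then was stopped with PicoGreen/EDTA and read as dsDNA fluorescence.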
BRCT PPI green: BRCA1 BRCT-phosphoprotein interaction inhibition. P38398. BRCA1 BRCT-phosphopeptide binding, green fluorescence polarization. Potency, µM (highest dose often 76.9 µM), for inactives: at the highest dose activity change, negative = inhibition, usual class: inhibitors. 75,000 tested, 0.05% active;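 further: potency means the concentration at half of the fitted maximal effect; plate controls were peptide without protein for full effect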
Target sequence (P38398 whole entry, looked up): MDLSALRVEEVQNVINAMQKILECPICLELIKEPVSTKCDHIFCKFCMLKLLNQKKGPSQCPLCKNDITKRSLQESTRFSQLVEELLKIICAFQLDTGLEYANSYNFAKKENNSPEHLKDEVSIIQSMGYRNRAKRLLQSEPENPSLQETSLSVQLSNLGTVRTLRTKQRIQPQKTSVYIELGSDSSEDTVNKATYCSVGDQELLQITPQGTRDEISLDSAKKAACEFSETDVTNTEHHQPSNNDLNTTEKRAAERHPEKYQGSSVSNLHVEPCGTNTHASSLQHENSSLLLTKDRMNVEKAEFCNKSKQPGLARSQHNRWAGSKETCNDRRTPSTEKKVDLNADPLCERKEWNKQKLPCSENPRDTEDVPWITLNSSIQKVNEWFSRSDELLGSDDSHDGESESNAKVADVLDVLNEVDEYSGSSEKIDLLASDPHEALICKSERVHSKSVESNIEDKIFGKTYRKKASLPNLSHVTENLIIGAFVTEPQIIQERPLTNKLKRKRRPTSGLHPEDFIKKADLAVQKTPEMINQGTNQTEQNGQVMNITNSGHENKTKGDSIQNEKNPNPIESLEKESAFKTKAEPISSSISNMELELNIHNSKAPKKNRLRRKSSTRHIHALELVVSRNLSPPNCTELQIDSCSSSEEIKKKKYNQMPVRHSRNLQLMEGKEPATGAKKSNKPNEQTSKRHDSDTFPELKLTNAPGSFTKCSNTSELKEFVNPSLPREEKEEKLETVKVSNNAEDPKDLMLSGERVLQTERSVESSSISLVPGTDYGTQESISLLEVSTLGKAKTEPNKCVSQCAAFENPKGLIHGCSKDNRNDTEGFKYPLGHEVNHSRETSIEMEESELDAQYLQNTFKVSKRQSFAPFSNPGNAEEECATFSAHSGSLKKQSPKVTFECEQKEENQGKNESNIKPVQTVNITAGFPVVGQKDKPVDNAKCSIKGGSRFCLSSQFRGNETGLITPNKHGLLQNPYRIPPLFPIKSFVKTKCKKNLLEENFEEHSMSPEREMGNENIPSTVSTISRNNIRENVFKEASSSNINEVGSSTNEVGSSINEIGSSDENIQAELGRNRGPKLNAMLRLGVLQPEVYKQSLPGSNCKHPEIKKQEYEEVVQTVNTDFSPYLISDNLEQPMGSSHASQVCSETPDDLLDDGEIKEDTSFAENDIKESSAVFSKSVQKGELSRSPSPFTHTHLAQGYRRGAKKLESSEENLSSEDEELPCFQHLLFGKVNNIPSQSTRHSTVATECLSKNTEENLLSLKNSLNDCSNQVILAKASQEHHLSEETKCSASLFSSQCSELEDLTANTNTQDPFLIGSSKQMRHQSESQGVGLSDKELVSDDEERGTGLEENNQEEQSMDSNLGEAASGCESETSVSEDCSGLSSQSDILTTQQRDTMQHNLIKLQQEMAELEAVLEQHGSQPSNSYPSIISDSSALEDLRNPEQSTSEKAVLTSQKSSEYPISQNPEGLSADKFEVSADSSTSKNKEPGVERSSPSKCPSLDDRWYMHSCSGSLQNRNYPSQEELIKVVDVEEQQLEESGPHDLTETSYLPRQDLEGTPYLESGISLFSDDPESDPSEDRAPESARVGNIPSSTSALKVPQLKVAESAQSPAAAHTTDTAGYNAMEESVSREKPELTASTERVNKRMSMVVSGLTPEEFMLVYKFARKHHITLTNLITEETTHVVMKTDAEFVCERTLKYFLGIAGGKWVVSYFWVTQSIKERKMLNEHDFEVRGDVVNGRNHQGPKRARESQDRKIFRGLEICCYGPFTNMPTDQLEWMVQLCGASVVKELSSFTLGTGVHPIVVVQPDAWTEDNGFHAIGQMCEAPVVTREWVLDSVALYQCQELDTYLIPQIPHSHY
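Compounds were incubated for 12 min at room temperature with a complex of 100 nM fluorescein-tagged pBACH1 decapeptide and 250 nM His-tagged BRCT protein. Buffer was phosphate pH 7.3 with EDTA, DTT and Tween 20. Disruption of binding lowers the polarization signal.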
Tau fil binding: binders of human tau filaments; Potency, µM (doses to about 57.1 µM), for the others: top-dose activity change, negative = inhibition; P10636; recombinant tau filaments, thioflavin S fluorescence, 15 h; filaments grown with octadecylsulfate alongside compound; AID 596; 71,000 tested, 2% active;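 further: potency means the concentration at half of the fitted maximal effect; on the % scale 0 is the no-effect control and ±100 the full control effect; actives lower thioflavin S fluorescence by blocking filaments or displacing dye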
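Assay mix: 1 uM His-tagged tau, 30 uM sodium octadecylsulfate, thioflavine S dye in HEPES/NaCl/DTT buffer. Compound is added prior to the inducer. Fluorescence after 15 h at 37 C.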
Hsp90 Hop PPI: changes Hsp90-Hop TPR2A binding signal, up or down; 71,000 tested, 0.44% active; AlphaScreen TPR2A-His6 binding biotin-Hsp90 C-terminal peptide; AID 595; Potency, µM (highest dose often 57 µM), for inactives: at the top dose activity change, negative = inhibition; active means well fitted curve in either direction with a large enough effect; inconclusive means small, poorly fitted or top-dose-only effect, or another doubt; further: potency means the concentration at half of the fitted maximal effect; on the % scale 0 is the no-effect control and ±100 the full control effect
YjeE inh: displaces an ADP probe from E. coli YjeE (TsaE). purified YjeE enzyme, qHTS inhibition assay. 71,000 tested, 0.05% active. Potency, µM. P0AF67. AID 605
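Purified YjeE (10 uM) with BODIPY Texas Red-labeled ADP probe (2 uM); compounds pin-transferred, 15 min at room temperature. Binding inhibition read as decreased fluorescence polarization; ADP titration as control.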
BRCT PPI red: inhibitors of human BRCA1 BRCT-phosphoprotein interaction (red fluorophore); P38398; BRCT-phosphopeptide binding, red fluorescence polarization; Potency, µM (doses to about 76.9 µM), without a hit: at the top dose activity change, negative = inhibition, usual class: inhibitors; 75,000 tested, 0.03% active; AID 892; further: on the % scale 0 is the no-effect control and ±100 the full control effect
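Fluorescence polarization: 100 nM His-tagged BRCA1 BRCT with 100 nM TAMRA-labelled phospho-BACH1 decapeptide, phosphate buffer pH 7.3 with 150 mM NaCl, DTT, 0.01% Tween 20; 12 min RT. Binding inhibition seen as FP decrease.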
Starred values were filed as active, the others as inactive; i = inactive; ? = inconclusive; / = no result given; [ ] = another dose, or the depositor's remark. Unless noted, the call rests on the fitted dose curve; in most records, active means well fitted curve in the direction sought with a large enough effect; inconclusive means small, poorly fitted or top-dose-only effect, or another doubt; inactive means no such curve, though single readings can be large; an effect the other way counts as inactive or inconclusive.

SMILES	DNA Pol III inh	BRCT PPI green	Tau fil binding	Hsp90 Hop PPI	YjeE inh	BRCT PPI red
CN(C)CCCN1c2ccccc2Sc2ccc3ccccc3c21	-9.8%[11.4 µM]	-2.2%[15.4 µM]	2.51µM*	-3.8%[11 µM]	i	0.5%[15.4 µM]
CCCCCCCCCCCCCCCCOC[C@@H](COCC(F)(F)F)OP(=O)(O)OCO	-7.2%	/	2.2%	-3.5%	i	/
c1ccc(-c2ccc(N3CC4(CCNCC4)C3)cc2)cc1	-0.9%	-2.1%	12.6µM*	?	i	-1.6%
CCCOc1ccc(C(=O)Nc2ccc(N3CCN(C(C)=O)CC3)cc2)cc1	-7.4%	-1.3%	?	-2.5%	i	-0.3%
O=S1(=O)Nc2c(ccc3cccnc23)-c2ccccc21	-24.5%	-0.7%	-10.6%	3.16µM*	i	-2.2%
O=S(=O)(Nc1ccc(S(=O)(=O)N2CCCCC2)cc1)c1cccs1	-2.0%	-1.8%	1.8%	-4.4%	i	-1.2%
CCc1ccc(C2C(C#N)=C(N)SC(N)=C2C#N)s1	-4.2%	9.6%	25.1µM*	-16.5%	i	0.1%
Clc1ccc2c(N3CCCC3)ccnc2c1	-3.2%	1.3%	20µM*	-11.7%	i	-2.8%
CCNc1ncc2nc(-c3cccc(C#N)c3)c(=O)n(CCC#N)c2n1	-2.9%	19.1%	104.7%	2.9%	i	0.7%
Cc1occc1-c1nnc(SCC(=O)c2cc3ccccc3oc2=O)o1	?	?	10µM*	?	i	-5.6%
CN(C)c1ccc(/C(=N\O)C(F)(F)F)cc1	-0.2%[11.4 µM]	-1.1%	-12.1%[11.4 µM]	-11.7%[11 µM]	i	-0.4%
CCOc1ccc(OCC)c(NS(=O)(=O)c2cccc3nsnc23)c1	-3.5%	-4.4%	25.1µM*	-11.7%	i	0.4%
c1ccc(Nc2nc(-c3ccoc3)nc3ccccc23)cc1	-4.5%	-0.4%	12.6µM*	0.9%	i	2.1%
COc1ccc(N2CCC(CNC(=O)Nc3ccc(C)c(C)c3)C2)cc1 (stereo not drawn)	-4.9%	-0.1%	?	-26.2%	i	-1.0%
O=C1c2ccccc2C(=O)c2c(O)c(O)cc(O)c21	/	-21.2%	/	/	/	39.8µM*
O=C(O)/C=C\c1ccc(Cn2ccnc2)cc1	-3.2%[25.6 µM]	-3.6%[34.4 µM]	-3.1%[25.6 µM]	-2.8%[26 µM]	i	-0.9%[34.4 µM]
COc1ccc2[nH]c3ccccc3c2c1	-2.7%	-2.1%	-6.8%	1.3%	i	0.2%
CCCCNC(=O)c1ccc2nc(-c3ccco3)c(-c3ccco3)nc2c1	15.8µM*	-4.2%	?	?	?	-10.8%
COc1ccc(N2CCN(c3nc(NC(C)(C)C)nc(N4CCCCC4)n3)CC2)cc1	-3.4%	-3.0%	10µM*	?	i	-1.2%
Cc1cc(C)c(-c2cc([C@H](C)O/N=C3/[C@H]4OC4[C@@H](O)[C@H]4[C@H]3CCn3c(=O)n(-c5ccccc5)c(=O)n34)on2)c(C)c1 (stereo partly drawn)	/	-3.6%[15.4 µM]	/	/	/	-1.1%[15.4 µM]
COc1cccc(Nc2ncc3nc(-c4cn(C)c5ccccc45)c(=O)n(C[C@H]4CCCO4)c3n2)c1	2.1%	21.5%	412.2%	-0.3%	i	-0.3%
CCOC(=O)c1c(C)oc2c1c(C(c1cccnc1)N1CCN(C)CC1)c(O)c1ccccc12 (stereo not drawn)	-3.0%	-1.4%	-0.1%	-2.7%	i	-0.5%
Cc1ccc(-c2cc(-c3ccc(F)cc3)nc(N)c2C#N)o1	-3.8%	-5.1%	0.4%	-2.6%	i	2.2%
CCCCCCCCCCCCCCCCCC(=O)O[C@H](CC(=O)O)C[N+](C)(C)C	-4.4%	-4.0%	21.9%	-11.4%	i	-1.7%
CN(C)CCCNc1cc(O)c2c(c1O)C(=O)c1ccccc1C2=O	?	-0.6%[15.4 µM]	1µM*	?	i	?
SMILES	DNA Pol III inh	BRCT PPI green	Tau fil binding	Hsp90 Hop PPI	YjeE inh	BRCT PPI red
O=c1cnc2cnc(Nc3ccccc3)nc2n1Cc1cccs1	-4.5%	6.6%	-14.7%	-4.2%	i	-0.9%
c1ccc(-c2ccc(N3CC[C@@]4(CCCNC4)C3)cc2)cc1	1.4%	0.5%	-1.6%	-29.7%	i	0.7%
O=S(=O)(NCC1CC1)c1cccc(S(=O)(=O)N2CCCC2)c1	-3.5%	-1.7%	3.1%	1.5%	i	-1.1%
CCC(c1nnc(SCC(=O)Nc2ccc(C(=O)Nc3ccccc3OC)cc2)o1)N(C)C (stereo not drawn)	-2.0%	-1.5%	20µM*	-8.8%	i	-0.3%
CCn1c2ccccc2c2nc3cc(S(=O)(=O)N4CCOCC4)ccc3nc21	-4.6%	1.9%	25.1µM*	27.6%	i	-1.6%
CCn1nc(NC(=O)c2ccncc2)c2cc3ccccc3nc21	0.2%	-2.9%	-9.3%	0.2%	i	-0.9%
Cc1ccc(-c2cc(-c3ccccc3)c(C#N)c(N)n2)o1	-4.4%	1.9%	3.16µM*	?	i	-0.6%
NC[C@@H]1O[C@@H](O[C@H]2[C@H](O)[C@H](O[C@@H]3O[C@H](CO)[C@@H](O)[C@H](N)[C@@H]3O)[C@@H](N)C[C@H]2N)[C@H](N)C[C@@H]1O	9.4%[25.6 µM]	-1.4%[34.4 µM]	2.5%[25.6 µM]	-0.7%[26 µM]	i	-0.3%[34.4 µM]
CCCCNc1cc(NC(C)=O)cc2cc(OC)c(OC)cc12	-5.9%	0.2%	25.1µM*	-20.4%	i	-0.4%
COC(=O)[C@@H]1CC[C@H](C)[C@@H](c2ccc(C)cc2)N1C(=O)c1ccc(/C=N\O[C@@H](C)CN2CCCc3nc(C)c(C)cc32)cc1	/	0.8%[15.4 µM]	/	/	/	0.7%[15.4 µM]
O=C(c1csnn1)N1CCC2(CCCN(c3ccncc3)C2)CC1	-5.1%	-1.4%	6.6%	-5.6%	i	-0.8%
CN(C)c1nc(-c2cccc(NS(C)(=O)=O)c2)nc2ccccc12	-5.2%	0.8%	1.3%	-1.1%	i	-2.4%
CCOC(=O)CCCc1sc(N)nc1-c1[nH]c(=O)[nH]c1C	-0.9%	-0.7%	11.1%	3.98µM*	i	-3.0%
CC(=O)O[C@H]1C2=CO[C@H](C)[C@H]3[C@H]4C5=C([C@H](O)[C@H]6O[C@@H]6C5=O)[C@H](O[C@H]4C)[C@@]23C(=O)[C@H]2O[C@@H]21	/	-1.7%[15.4 µM]	/	/	/	-0.8%[15.4 µM]
CC(=O)c1cccc(NC(=O)C2CCN(S(=O)(=O)c3c(C)n[nH]c3C)CC2)c1	-4.4%	-0.7%	25.1µM*	-3.9%	i	1.5%
O=Nc1ccc(NO)cc1	-12.6%	-2.6%	-29.0%	-3.0%	i	-1.1%
Cc1ccc2nc(Nc3ccc4[nH]c(=O)[nH]c4c3)c(-n3nc(C)cc3C)nc2c1	-1.8%	0.7%	0.631µM*	-9.4%	i	-0.2%
O=C(Nc1sc2c(c1C(=O)O)CCCC2)c1cccs1	-7.3%	-0.6%	-15.0%	0.9%	i	0.4%
